PfGluPho inh: PfG6PD (Plasmodium falciparum) enzyme inhibition | PfGluPho enzyme, NADPH resazurin-diaphorase fluorescence | inhibition, % at 20 µM | 350,000 compounds, 0.78% hits;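 active = inhibition reaching at least a set limit at 20 µM in the primary screen, cut at about 59% in these data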
UHRF1 binding: human UHRF1 methylated DNA binding inhibitors. inhibition, % at 4.4 µM. 370,000 compounds, 0.75% hits. AID 687016. UHRF1 binding to methylated oligo, TR-FRET. Q96T88; in the data active = inhibition above about 21%;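 note: UHRF1 SRA domain binding a hemimethylated CpG hairpin DNA probe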
PRMT1 inh: inhibitors of human PRMT1; Q99873; recombinant PRMT1, activity-based probe fluorescence polarization; inhibition, % at 2.79 µM; 370,000 compounds, 1.3% hits;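 active = inhibition above about 21% made by adding two undisclosed values, limit read from the data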
MBD2 DNA inh: blocks human MBD2 binding to methylated DNA | inhibition, % at 4.4 µM | AID 686964 | Q9UBB5 | TR-FRET, MBD2 binding to methylated oligonucleotide | 370,000 compounds, 0.31% hits; in the data active = inhibition above about 13%
Target sequence (Q9UBB5 whole entry, looked up): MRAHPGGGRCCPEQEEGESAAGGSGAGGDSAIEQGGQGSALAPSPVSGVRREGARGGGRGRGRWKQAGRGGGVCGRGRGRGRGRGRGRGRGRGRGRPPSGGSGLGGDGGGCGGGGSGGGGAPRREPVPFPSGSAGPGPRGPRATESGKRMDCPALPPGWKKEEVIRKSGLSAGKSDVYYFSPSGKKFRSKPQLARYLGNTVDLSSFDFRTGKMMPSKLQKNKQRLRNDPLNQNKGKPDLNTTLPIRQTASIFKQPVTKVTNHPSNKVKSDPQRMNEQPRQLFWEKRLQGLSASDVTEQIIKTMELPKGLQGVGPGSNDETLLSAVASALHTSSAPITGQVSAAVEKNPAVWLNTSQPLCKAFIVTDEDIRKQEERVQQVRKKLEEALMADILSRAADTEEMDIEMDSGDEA
M18AAP inhibitor: blocks P. falciparum M18 aspartyl aminopeptidase. recombinant PfM18AAP, H-Glu-NHMec fluorogenic cleavage. inhibition, % at 7.35 µM. 290,000 compounds, 1.2% hits. AID 1822;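 active = inhibition above the campaign mean inhibition over all tested compounds plus 3 SD, cut at about 28% in these data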
A number is an active result; 0 = inactive; - = no result shown. Most compounds without a hit are left out; they make up all but 3.3% or so of the library.

SMILES | PfGluPho inh | UHRF1 binding | PRMT1 inh | MBD2 DNA inh | M18AAP inhibitor
C[C@H](CO)N1C[C@H](C)[C@@H](CN(C)C(=O)Cc2ccccc2)OCc2cn(nn2)CCCC1=O | - | 0 | 0 | 0 | -
CCN(CC)c1ccc(/C=C(\C#N)c2ccccn2)cc1 | 0 | - | - | - | 0
O=C(COc1cccc2ccccc12)N/N=C/c1ccc(Sc2nc3ccccc3s2)o1 | 0 | 0 | 0 | 0 | 0
Cc1noc(C)c1COc1ccccc1C(=O)NC(C)c1ccc(Cl)cc1 (stereo not drawn) | 0 | 32 | 0 | 0 | -
c1ccc(-c2nnc3sc(C4CCCCC4)nn23)cc1 | - | 0 | 0 | 0 | -
O=c1cc(C(F)(F)F)[nH]c(=S)n1-c1ccccc1 | 0 | 0 | 0 | 0 | 30
CCOc1ccc(-n2ccnc(SCC(=O)NCc3cccc(OC)c3)c2=O)cc1 | 0 | 0 | 0 | 0 | -
Fc1cccc(Cc2c(C3CCCCC3)nc3c4ccccc4ccn23)c1 | - | 24.9 | 0 | 0 | -
Cc1ccc(S(=O)(=O)N(C)C)cc1NC(=O)CN1C(=O)NC2(CCc3ccccc32)C1=O (stereo not drawn) | 0 | 0 | 0 | 0 | -
Cc1ccc(NC(=O)CN2C(=O)N/C(=C/c3ccco3)C2=O)cc1 | 0 | 34.1 | 0 | 0 | 0
COc1ccc(C(=O)C2CCCN(C(=O)c3c4c(nn3C)CCCC4)C2)cc1F (stereo not drawn) | 0 | 39 | 0 | 0 | 0
CC(NCC(O)c1ccc([N+](=O)[O-])cc1)C12CC3CC(CC(C3)C1)C2 (stereo not drawn) | 0 | 21.7 | 0 | 0 | 0
CCn1cc(C(=O)NCCCOC(C)C)c(=O)c2cc(S(=O)(=O)N3CCC(C)CC3)ccc21 | 0 | 0 | 0 | 0 | 0
COCCN(CC(=O)Nc1ccccc1C(F)(F)F)C(=O)/C=C/c1ccc2ccccc2n1 | 0 | 0 | 0 | 0 | -
O=C(c1cn[nH]c1)c1cc(F)ccc1O | 0 | 0 | 0 | 0 | 31.2
CCOc1ccc(NCc2cc3cc(OC)ccc3[nH]c2=O)cc1 | 0 | 0 | 0 | 0 | 0
Cc1ccc(CNC(=O)c2ccc(N3CCC4(CC3)CC(c3ccccc3)=NO4)c([N+](=O)[O-])c2)cc1 | 0 | 22 | 0 | 0 | 0
COc1ccc(NC(=O)c2cc(-c3ccc(C)o3)nc3ccccc23)c(OC)c1 | 0 | 0 | 0 | 0 | -
O=c1oc2c(O)c(O)cc3c(=O)oc4c(O)c(O)cc1c4c23 | 0 | - | - | - | 29.5
O=C(NNc1nc2c(F)cccc2s1)c1cc(=O)c2ccccc2o1 | 0 | 0 | 0 | 0 | 30
Oc1ccc(-c2cnns2)c(O)c1 | 0 | 0 | 24 | 0 | 99
CC(=O)Oc1ccc(-c2csnn2)cc1 | 0 | 0 | 0 | 0 | 0
Cc1cc(C(F)F)nn1CC(=O)NC1C(=O)N2C(C(=O)O)=C(CSc3nnnn3C)CSC12 (stereo not drawn) | 0 | 0 | 23.8 | 0 | 0
CC12CCC(C(=O)N(CCCCN3CCN(Cc4ccccc4)CC3)C1=O)C2(C)C (stereo not drawn) | 0 | 0 | 0 | 0 | 0
Cc1cc(C)nc(NS(=O)(=O)c2ccc(NC(=O)CSc3ncn[nH]3)cc2)n1 | 0 | 0 | 0 | 0 | 0
SMILES | PfGluPho inh | UHRF1 binding | PRMT1 inh | MBD2 DNA inh | M18AAP inhibitor
COc1ccc(Cn2ccc3ccc(-c4ccc5ccn(C(=O)c6ccccc6)c5c4)cc32)cc1 | - | 0 | 0 | 0 | -
CCOc1ccc2noc3c2c1C(=O)c1ccccc1-3 | 0 | 0 | 150 | 0 | 0
O=C(NNS(=O)(=O)c1ccc(F)cc1)c1cccc(O)c1 | 0 | 0 | 0 | 0 | 0
O=C(NC1CCCCCCC1)c1ccccc1O | 0 | 0 | 0 | 0 | 0
C=CCn1c(SCC(=O)c2ccc(O)c(O)c2)nnc1-c1cccc(C)c1 | 0 | 0 | 0 | 0 | -
CSC1=NSC2=NC(=O)/C(=C/c3coc4ccc(O)cc4c3=O)C(=N)N12 | 0 | 0 | 25 | 0 | 0
CCOC1(C(F)(F)F)NC(=O)N(Cc2ccc(OC)cc2)C1=O (stereo not drawn) | 0 | 0 | 0 | 0 | 0
Cc1nc2cc(C(=O)O)ccc2s1 | 0 | 0 | 21 | 0 | 30
CC(/C=C/C(=O)c1ccc(C)cc1)=C\c1ccccc1 | 0 | 0 | 0 | 0 | 0
S=c1nc(-c2sccc2OCc2ccc(Cl)cc2Cl)[nH][nH]1 | 0 | 0 | 24.7 | 0 | 0
COc1ccc(S(N)(=O)=O)cc1C(N)=O | 0 | 21.5 | 0 | 0 | 0
